The whole screen tested about 330,000 compounds, of which about 4,600 (1.4%) were called active.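 Rule for the calls: active = inhibition of 40% or more at the single tested concentration; inactive = the rest.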 For the sample, actives were picked, then their nearest neighbours and some compounds at random.
Assay: growth inhibitors of isogenic TIM10 control yeast, primary screen, counter-screen for tim10-1 yeast inhibitor project, luminescence, uHTS (AID 463195);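 note: wild-type TIM10 isogenic control strain grown at permissive 25 °C; 0% = DMSO yeast wells and 100% = minimal medium wells without yeast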
Settings: S. cerevisiae TIM10 strain growth, BacTiter-Glo luminescence, 24 h; at 10 µM; active compounds read high

Row | Compound | inhibition
1 | CC1CCCN(c2ccc(C(=O)NCCc3ccccc3)cn2)C1 (centres undefined) | 20.8% (inactive)
2 | O=C(/C=C/c1ccc(Cl)c([N+](=O)[O-])c1)c1cccnc1 | 73.9% (active)
3 | CCOc1ccc(/C(O)=C2\C(=O)C(=O)N(c3ccc(OC)cc3)C2c2ccccc2[N+](=O)[O-])cc1 (centres undefined) | 23.4% (inactive)
4 | COc1ccc(CCNC(=O)c2cnc(Cl)c(Cl)c2)cc1 | -23.1% (inactive)
5 | CC(C)NC(=O)c1ccc(Cl)cc1Cl | -6.27% (inactive)
6 | O=C(O)c1ccc(N/N=C/c2cn(-c3ccccc3)nc2-c2cccs2)cc1 | 56.3% (active)
7 | O=C(COC(=O)c1ccccc1Br)Nc1nnc(-c2ccccc2)o1 | -0.697% (inactive)
8 | Cc1ccc(Nc2nc(Cl)c(C=O)s2)cc1 | 41.1% (active)
9 | S=C(NCc1ccc(Cl)cc1)NC12CC3CC(CC(C3)C1)C2 | 61.1% (active)
10 | Cc1c(CNCCc2ccccc2)c(C(=O)O)c(C)n1-c1ccccc1 | -4.69% (inactive)
11 | CCN1CCN(c2ccc(NC(=O)c3cnccn3)cc2)CC1 | -4.6% (inactive)
12 | CCOC(=O)C1=C(CSc2nccn2C)NC(=O)NC1c1ccc(OC)cc1 (centres undefined) | 9.58% (inactive)
13 | CC1=CC=CN2C1=NC(=O)CC2(C)C(=O)N(CC(=O)NC1CCCC1)c1ccccc1C (centres undefined) | -13.9% (inactive)
14 | CCN(CC)S(=O)(=O)N1CCC(C(=O)NC(C)CCc2ccccc2)CC1 (centres undefined) | -3.42% (inactive)
15 | CNS(=O)(=O)c1ccc(NC(=O)C2CC(=O)N(c3ccc(Cl)cc3)C2)cc1 (centres undefined) | -1.17% (inactive)
16 | O=C(/C=C/c1cc2c(cc1Br)OCO2)NCc1ccc(Cl)cc1 | -5.07% (inactive)
17 | COC(=O)c1ccc(S(=O)(=O)N2CCc3ccccc3C2)cc1 | -8.05% (inactive)
18 | COc1ccc(S(=O)(=O)Nc2cc(C)on2)cc1NC(C)=O | 12% (inactive)
19 | COc1ccc2oc(=O)cc(CN3CCOCC3)c2c1 | -8.83% (inactive)
20 | Cc1cc(NC(=O)CSc2ncc(C(F)(F)F)cc2Cl)no1 | -8.23% (inactive)

Row | Compound | inhibition
21 | O=C(CSCc1ccccc1)Nc1ccccc1 | -3.8% (inactive)
22 | COC(=O)c1c(NC(=O)CCN2CCOCC2)sc2c1CCCC2 | 9.98% (inactive)
23 | Cc1cc(CNC(=O)c2cccc([N+](=O)[O-])c2)c2ccccc2n1 | 8.64% (inactive)
24 | C[C@]12CC[C@H](O)CC1=CCC1C2CC[C@@]2(C)C1CC[C@@H]2NC(=O)CCC(=O)O (some centres undefined) | -2.58% (inactive)
25 | Cc1ccc(-c2cn3cc([N+](=O)[O-])ccc3n2)cc1 | -29.9% (inactive)
26 | C=CCn1c(Cn2nnc3ccccc32)nnc1SCC(=O)N/N=C/c1cc(Br)cc(OC)c1O | -12.4% (inactive)
27 | CN(C)c1ccnc2sc(C(=O)c3ccccc3)c(N)c12 | 40.4% (active)
28 | CCC1=NN(C(=O)Cc2ccc([N+](=O)[O-])cc2)C(O)(c2ccc(Br)cc2)C1 (centres undefined) | 27% (inactive)
29 | CCOC(=O)c1ccc(N2C(=O)CC(N3CC(C)OC(C)C3)C2=O)cc1 (centres undefined) | 8.24% (inactive)
30 | CCc1nc2sc(C(=O)O)c(N)c2c2c1CCCC2 | -94.9% (inactive)
31 | COc1ccc(C(CNC(=O)COc2ccccc2OC)N2CCCCC2)cc1 (centres undefined) | 0.651% (inactive)
32 | Cc1cccc(NC(=O)CCn2c(=O)oc3ccccc32)c1 | -10% (inactive)
33 | Cc1ccc(NC(=O)c2cccs2)cc1S(=O)(=O)N(C)C | 46.1% (active)
34 | C=CCNC(=S)NNC(=O)c1ccc(Br)o1 | -5.99% (inactive)
35 | CC1CCCCC1NC(=O)/C(C#N)=C/C=C/c1ccccc1[N+](=O)[O-] (centres undefined) | 47.3% (active)
36 | CCOC(=O)c1[nH]c2c(c1-c1ccccc1)C(=O)CC(c1ccc(Cl)cc1)C2 (centres undefined) | 3.98% (inactive)
37 | CSc1nc2nc(-c3cccc(C(F)(F)F)c3)ccn2n1 | -28% (inactive)
38 | CCN(CC(=O)NC(C)C)C(=O)c1cc(S(=O)(=O)N2CCCCC2)ccc1N1CCCCC1 | -4.18% (inactive)
39 | CCOc1ccc(CN2CCN(Cc3c[nH]c4ccccc34)CC2)cc1 | -10.6% (inactive)
40 | CCn1nnc(NC(=O)c2cc(Cl)c(OC)c(Cl)c2)n1 | -27.2% (inactive)

Row | Compound | inhibition
41 | Cc1cc(C)nc(NS(=O)(=O)c2ccc(N/C=C\C(=O)c3cccs3)cc2)n1 | -1.27% (inactive)
42 | CCCC(C(=O)N1CCOCC1)N1C(=O)C2C3C=CC(C3)C2C1=O (centres undefined) | -10.3% (inactive)
43 | CCOc1ccc(-n2c(SCC(=O)Nc3cc(C(=O)O)ccc3Cl)nc3ccccc3c2=O)cc1 | 22.7% (inactive)
44 | CC(C)NS(=O)(=O)c1ccc(CCC(=O)N2CCOCC2)cc1 | -1.05% (inactive)
45 | O=C(Nc1nnc(SCc2c(Cl)cccc2Cl)s1)C1CCCO1 (centres undefined) | 43% (active)
46 | COc1ccccc1/C=C/C(=O)NC1CC2CCC1C2 (centres undefined) | 18.9% (inactive)
47 | CCOc1ccc2nc(N(CCCN(C)C)C(=O)c3ccc(C(=O)c4ccccc4)cc3)sc2c1 | 11.2% (inactive)
48 | CCCC1CCC(=NNC(=S)NCCc2ccccc2)CC1 (centres undefined) | -23.1% (inactive)
49 | CC(C)c1ccc(NC(=S)NC2CC3C=CC2C3)cc1 (centres undefined) | 41.7% (active)
50 | CCC(C)Cn1c(O)cc2nn(-c3nc4ccccc4s3)c(=O)c-2c1C (centres undefined) | -6.61% (inactive)
51 | CCc1ccc(S(=O)(=O)Nc2cc3c(cc2N2CCCCC2)n(C)c(=O)c(=O)n3C)cc1 | 18% (inactive)
52 | CCOc1ccccc1Oc1cn[nH]c1-c1ccc(OC)cc1O | -79.8% (inactive)
53 | CCn1c(=O)c(=O)n(CC)c2cc(S(=O)(=O)N3CCc4ccccc43)ccc21 | 14.7% (inactive)
54 | C/C(CC1CC(C)(C)OC1=O)=N/Nc1nc(-c2ccccc2)cs1 (centres undefined) | 17.6% (inactive)
55 | Cc1c(C)c(C)c(S(=O)(=O)NCCc2ccccn2)c(C)c1C | 7.03% (inactive)
56 | CC(C)CC(=O)NC(=S)Nc1cc(C(=O)O)ccc1Cl | -4.57% (inactive)
57 | COc1cccc(C(C(=O)NC2CCCC2)N(C(=O)c2ccco2)c2cccc(C(C)=O)c2)c1OC (centres undefined) | 11.8% (inactive)
58 | O=C(NC1CC1)C(Cc1ccccc1)NS(=O)(=O)c1ccccc1F (centres undefined) | -6.34% (inactive)
59 | CC1CN(C(=O)c2ccc([N+](=O)[O-])s2)CC(C)O1 (centres undefined) | 6.54% (inactive)

Source: PubChem BioAssay AID463195 (Sanford-Burnham Center for Chemical Genomics, 2010)
